# ± gives the standard deviation of the averaged measurements.
# Tested on: AEK1 (Tb927.3.2440)
# Assay: percent reduction in TR-FRET probe signal relative to DMSO control; higher = stronger displacement of ATP-site probe (binding)
# Settings: 1 µM; incubation time 1 h
row,SMILES,percent reduction in TR-FRET probe signal
1,COc1cc2ncnc(Oc3ccc(CC(=O)Nc4cnn(C(C)C)c4)cc3)c2cc1OC,5.15 ± 13%
2,Cc1cc2c(F)c(Oc3ncnn4cc(OC[C@@H](C)O)c(C)c34)ccc2[nH]1,20.2 ± 15%
3,O=C1NC(=O)/C(=C/c2ccc(-c3ccc(F)cc3O)o2)S1,16 ± 24%
4,Cc1ccc(Nc2nccc(N(C)c3ccc4c(C)n(C)nc4c3)n2)cc1S(N)(=O)=O [Pazopanib],7.95 ± 16%
5,C#Cc1cccc(Nc2ncnc3cc(OC)c(OCCCCCCC(=O)NO)cc23)c1,-2.76 ± 13%
6,Cc1ccc(NC(=O)c2cccc(N(C)C)c2)cc1NC(=O)c1ccc(O)cc1,-8.68 ± 4%
7,COc1cc(OC)c(/C=C/S(=O)(=O)Cc2ccc(OC)c(NCC(=O)[O-])c2)c(OC)c1.[Na+],-3.78 ± 11%
8,Cc1cc2c(F)c(Oc3ncnn4cc(OC[C@@H](C)OC(=O)[C@H](C)N)c(C)c34)ccc2[nH]1,8.47 ± 14%
9,C1=C/COCc2cc(ccc2OCCN2CCCC2)Nc2nccc(n2)-c2cccc(c2)COC/1 [Pacritinib (SB1518)],-2.95 ± 9.1%
10,Nc1nc(N)c2nc(-c3cccc(O)c3)c(-c3cccc(O)c3)nc2n1,19.3 ± 26%
11,CN1CCN(S(=O)(=O)c2ccc(-c3cnc(N)c(C(=O)Nc4cccnc4)n3)cc2)CC1,-4.29 ± 6.5%
12,Cc1n[nH]c2ccc(-c3cncc(OC[C@@H](N)Cc4ccccc4)c3)cc12,14.1 ± 24%
13,COc1cc2c(c(OC)c1OC)-c1c(cc3c(c1OC)OCO3)C[C@@H](C)[C@@H](C)C2 [Schisandrin B (Sch B)],13.6 ± 28%
14,Cc1nc(Nc2ncc(C(=O)Nc3c(C)cccc3Cl)s2)cc(N2CCN(CCO)CC2)n1 [Dasatinib],10.6 ± 19%
15,COc1cc2nccc(Oc3ccc(NC(=O)Nc4ccc(F)cc4F)c(F)c3)c2cc1OC,10.2 ± 11%
16,NCC(=O)Nc1ccc(-n2nc(C(F)(F)F)cc2-c2ccc3c(ccc4ccccc43)c2)cc1,-2.82 ± 7.5%
17,CCOc1ccn(-c2ccc(F)cc2)c(=O)c1C(=O)Nc1ccc(Oc2ccnc(N)c2Cl)c(F)c1,-0.77 ± 15%
18,CCCCOc1c(C(=O)c2c(F)cc(C)cc2F)cnc2[nH]ncc12,0.53 ± 8%
19,CO[C@H]1C[C@@H]2CC[C@@H](C)[C@@](O)(O2)C(=O)C(=O)N2CCCC[C@H]2C(=O)O[C@H]([C@H](C)C[C@@H]2CC[C@H](n3cnnn3)[C@H](OC)C2)CC(=O)[C@H](C)/C=C(\C)[C@@H](O)[C@@H](OC)C(=O)[C@H](C)C[C@H](C)/C=C/C=C/C=C/1C [Zotarolimus(ABT-578)],-16.6 ± 5%

row,SMILES,percent reduction in TR-FRET probe signal
1,O=C(NCc1cccc(O)c1)Nc1nc(-c2ccncc2)cs1,-10 ± 8.6%
2,Cc1cnc(Nc2ccc(F)cc2Cl)nc1-c1c[nH]c(C(=O)N[C@H](CO)c2cccc(Cl)c2)c1,9.02 ± 15%
3,N#Cc1c(O)c2c(-c3ccc(-c4ccccc4O)cc3)csc2[nH]c1=O,-7.05 ± 2.1%
4,Cc1nc2c(-c3cnc(N)nc3)nc(N3CCOCC3)nc2n1C(C)C,-5.76 ± 8.3%
5,CC1(C)CNc2cc(NC(=O)c3cccnc3NCc3ccncc3)ccc21.O=P(O)(O)O.O=P(O)(O)O [Motesanib Diphosphate (AMG-706)],2.79 ± 7.6%
6,CC(C)(C)c1cc(/C=C(\C#N)C(N)=S)cc(C(C)(C)C)c1O [Tyrphostin AG 879],4.66 ± 0.43%
7,CNS(=O)(=O)C[C@H]1CC[C@H](N(C)c2ncnc3[nH]ccc23)CC1.O=C(O)/C=C\C(=O)O [Oclacitinib],6.94 ± 17%
8,COc1ccc2c(c1)c(C1=C(c3c[nH]c4ccccc34)C(=O)NC1=O)cn2CCCN(C)C,4.65 ± 14%
9,CN(c1ccccc1CNc1nc(Nc2ccc3c(c2)CC(=O)N3)ncc1C(F)(F)F)S(C)(=O)=O,55.1 ± 4.3%
10,CN1CC[C@H](c2c(O)cc(O)c3c(=O)cc(-c4ccccc4Cl)oc23)[C@H](O)C1.Cl [Flavopiridol HCl],-6.15 ± 9.4%
11,Cc1cnc(Nc2ccc(N3CCN(C)CC3)cc2)nc1Nc1cccc(S(=O)(=O)NC(C)(C)C)c1,5.49 ± 1.9%
12,C=CC(=O)N1CCCC(n2c(=O)n(-c3ccc(Oc4ccccc4)cc3)c3c(N)ncnc32)C1 (configuration not stated) [ONO-4059 analogue],4.33 ± 16%
13,Cc1c(CN2CCN(C(=O)[C@H](C)O)CC2)sc2c(N3CCOCC3)nc(-c3cnc(N)nc3)nc12,0.467 ± 7.8%
14,Cc1cc(C(=O)NOCCO)c(Nc2ccc(I)cc2F)n(C)c1=O,4.03 ± 2.7%
15,Nc1cccc(-c2cc3c(Oc4cccc(O)c4)ncnc3[nH]2)c1,18.7 ± 22%
16,CC(=O)Nc1nc(C)c(-c2ccc(Cl)c(S(=O)(=O)NCCO)c2)s1,-6.5 ± 15%
17,CC(O)C(=O)O.CC(O)C(=O)O.CN1CCN(c2ccc3nc(-c4c(N)c5c(F)cccc5[nH]c4=O)[nH]c3c2)CC1 [Dovitinib (TKI-258) Dilactic Acid],10.5 ± 12%
18,CCn1c2ccccc2c2cc(Nc3ccnc(NCCCN4CCOCC4)n3)ccc21,-8.54 ± 5.5%

# Source: the supplement of paper PMC10720658
